Screening results from PubChem.
Sampled rows, rich in hits. Any-hit rate of the full collection: about 3.3%.
TPT1 inh = Candida albicans TPT1 enzyme inhibitors, primary screen, biochemical, fluorescence polarization; tRNA 2'-phosphotransferase TPT1 (Candida albicans SC5314); recombinant caTPT1, FP RNA substrate dephosphorylation; inhibition, % at 5 µM; 300,000 tested, 0.81% active;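 active = inhibition above the mean of all tested compounds plus 3 SD, set per screening campaign, cut at about 24% in these data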
HNF4A DNA FP = change in binding of human HNF4A to DNA, primary screen, biochemical, fluorescence polarization, FITC-DNA; Hepatocyte nuclear factor 4-alpha (Homo sapiens), P41235; 1 h; activity change, % at 10 µM; 360,000 tested, 0.3% active; AID 1224865, 2016; in the data active = activity change above about 30%, passing the limit was not always enough
Fh CTSL1 inh = Fasciola hepatica cathepsin L1 inhibitors, primary screen, counter-screen for PFM18AAP inhibitor project, biochemical, QFRET, fluorogenic peptide substrate. 300,000 tested, 0.49% active. recombinant F. hepatica cathepsin L1, Z-Leu-Arg-MCA fluorescence. inhibition, % at 5.96 µM;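 active = inhibition above the mean of all tested compounds plus 3 SD, set per screening campaign, cut at about 17% in these data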
PHOSPHO1 block = PubChem AID 1565 | recombinant PHOSPHO1, absorbance phosphatase assay | Phosphoethanolamine/phosphocholine phosphatase (Homo sapiens), Q8TCT1 | 290,000 tested, 1.1% active | inhibition, % at 13.3 µM; in the data active = inhibition above about 60%
Target sequence (Q8TCT1 whole entry, looked up): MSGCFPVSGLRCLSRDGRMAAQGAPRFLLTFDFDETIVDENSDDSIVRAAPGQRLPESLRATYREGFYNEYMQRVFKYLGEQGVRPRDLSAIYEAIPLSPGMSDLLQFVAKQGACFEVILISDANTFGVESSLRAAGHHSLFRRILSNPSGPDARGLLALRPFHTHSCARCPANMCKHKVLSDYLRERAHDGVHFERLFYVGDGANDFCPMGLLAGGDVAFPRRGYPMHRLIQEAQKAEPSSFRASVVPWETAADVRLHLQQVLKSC
NRP1-CendR mod = modulators of CendR peptide binding to NRP-1, primary screen, biochemical, fluorescence polarization, uHTS | inhibition, % at 25 µM | Neuropilin-1 (Homo sapiens), O14786 | 360,000 tested, 0.85% active | FAM-RPARPAR peptide binding to NRP-1;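 active = inhibition or corrected inhibition above about 18%, plus a signal ratio from 0.5 to 1.5, limit read from the data, passing the limit was not always enough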
Rpn11 inh = Rpn11 (PSMD14) deubiquitinase inhibitors, primary screen, biochemical, fluorescence polarization, uHTS | 26S proteasome non-ATPase regulatory subunit 14 (Homo sapiens), O00487 | human 26S proteasome, Ub4-pepOG fluorescence polarization; 20S core pre-blocked with epoxomicin | inhibition, % at 20 µM | 360,000 tested, 0.59% active;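 active = inhibition at 20 µM, scaled to each plate's controls, above about 33%, limit read from the data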
Target sequence (O00487 whole entry, looked up): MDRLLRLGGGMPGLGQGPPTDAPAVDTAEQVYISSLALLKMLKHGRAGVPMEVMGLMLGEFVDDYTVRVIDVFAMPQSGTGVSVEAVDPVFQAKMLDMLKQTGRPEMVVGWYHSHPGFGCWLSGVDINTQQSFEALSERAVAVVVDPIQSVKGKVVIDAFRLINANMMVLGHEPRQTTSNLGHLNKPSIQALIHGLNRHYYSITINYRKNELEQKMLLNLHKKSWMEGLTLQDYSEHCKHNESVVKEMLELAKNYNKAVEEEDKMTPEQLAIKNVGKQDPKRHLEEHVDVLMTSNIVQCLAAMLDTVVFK
Large screens that a line does not name were inactive; ! = repeats disagree.

CCN(CC)c1ccc2cc(NC(=O)CCC(=O)O)c(=O)oc2c1	NRP1-CendR mod 50
COc1ccc(-c2nc(CN3CCN(c4ncnc5ccccc45)CC3)c(C)o2)c(OC)c1	PHOSPHO1 block 64
Cc1cc(C)c2c(=O)cc(C(F)F)oc2c1	Fh CTSL1 inh 16.6
CC(C)(C)C(=O)Nc1ccc(N2CCN(c3ccc(C(F)(F)F)cn3)CC2)nc1	none
COc1ccccc1-c1cc(C(=O)NC(C)c2ccccc2)no1 (centres undefined)	none
O=C(NCC1CCCO1)c1nn2c(C(F)(F)F)cc(-c3ccco3)nc2c1Cl (centres undefined)	none
Cc1ccc(C)c(C(=O)CSc2n[nH]c(-c3ccncc3)n2)c1	PHOSPHO1 block 63.9
COc1ccccc1-n1c(-c2cccnc2)n[nH]c1=S	none
O=C(NCc1cccnc1)c1cc(C2CCCCN2C(=O)c2cccs2)on1 (centres undefined)	none (no result: TPT1 inh, Fh CTSL1 inh, PHOSPHO1 block)
CCCc1c(O)nc(SC2CC(=O)N(c3cc(OC)ccc3OC)C2=O)[nH]c1=O (centres undefined)	none
CCc1ccc(N=C2NC(=O)/C(=C/c3cc(OC)c(OC)c(OC)c3)S2)cc1	none (no result: PHOSPHO1 block)
Oc1oc(-c2ccccc2)nc1/C=N/c1ccccn1	Fh CTSL1 inh 71
Cc1csc(N/N=C/c2ccc(O)c([N+](=O)[O-])c2)n1	PHOSPHO1 block 93.2
O=c1onc(-c2ccccc2Cl)n1-c1ccccc1Cl	none (no result: PHOSPHO1 block)
CCOC(=O)[C@]12CCCC=C1N(Cc1ccc3c(c1)OCO3)C(=O)[C@H](CC(=O)NCC1CCCCC1)C2	none (no result: TPT1 inh, Fh CTSL1 inh, PHOSPHO1 block, Rpn11 inh)
Cc1cc(Cl)ccc1N=c1ssnc1Cl	PHOSPHO1 block 96
COC(=O)N[C@@H]1C[C@H]2[C@@H]3CC[C@H]4C[C@@H](OC)CC[C@]4(C)[C@H]3CC[C@]12C	NRP1-CendR mod 28 (no result: TPT1 inh, Fh CTSL1 inh, PHOSPHO1 block)
Cc1cc(C(F)(F)F)n2[nH]c(=O)c(N=Nc3ccccc3)c2n1	none
COC(=O)N1CCCCC1c1cc(C(=O)N2CCOCC2)no1 (centres undefined)	NRP1-CendR mod 26 (no result: TPT1 inh, Fh CTSL1 inh, PHOSPHO1 block)
CCCCOc1ccc(CSc2nnc(C)n2N)cc1[N+](=O)[O-]	none
COc1cccc(NC(=O)CN(C)C(=O)c2cc(-c3ccccc3)nn2-c2ccccc2)c1	none (no result: TPT1 inh, Fh CTSL1 inh, PHOSPHO1 block)
NC(=S)N/N=C/c1ccccc1OCCSc1ccc(Cl)cc1	Fh CTSL1 inh 25
Cc1ccc2[nH]c(=O)c(C3C(C#N)=C(N)Oc4c3ccc3cccnc43)cc2c1 (centres undefined)	PHOSPHO1 block 83
COC(=O)N/N=C\c1cc2c(cc1Br)OCO2	none
CCOC(=O)c1c(S(=O)(=O)Nc2ccccn2)c(C)n(C)c1C	PHOSPHO1 block 65
CN1CCN(C(=O)c2ccc(Cc3cn(C)c4ccccc34)nc2)CC1	none (no result: TPT1 inh, Fh CTSL1 inh, PHOSPHO1 block)
COc1cc(/C=C(\NC(C)=O)C(=O)Nc2cccc(O)c2)ccc1OC(C)=O	HNF4A DNA FP 37
CCc1c(C)nc(SCC(=O)N2CCN(c3ccccc3OC)CC2)[nH]c1=O	none
CCC(=O)Oc1oc(-c2ccccc2)nc1C=Nc1ccc(C)cc1	Fh CTSL1 inh 26
NS(=O)(=O)c1ccc(NC2=CC(=O)C(=O)c3ccccc32)cc1	Fh CTSL1 inh 16.8, NRP1-CendR mod 31.3
Oc1cc2ccccc2cc1-c1n[nH]c(=S)n1Cc1ccco1	NRP1-CendR mod 21.1
N#CC1=C2N=C(N)c3c(sc4c3CCCCC4)N2C2=C(C(=O)CCC2)C1c1ccccc1 (centres undefined)	PHOSPHO1 block 69.5
Clc1ccc(Nc2nc(NCCN3CCOCC3)nc(N3CCOCC3)n2)cc1	Fh CTSL1 inh 18
CC1(OC(=O)CCc2ccccc2)C(=O)C=C2C=C(c3ccc(C#N)cc3)N(C3CCCC3)C=C2C1=O (centres undefined)	NRP1-CendR mod 30.3
COc1ccc(Cl)cc1Nc1nc(-c2sc(NC(=O)c3ccccc3)nc2C)cs1	none (no result: HNF4A DNA FP, NRP1-CendR mod, Rpn11 inh)
CN(C)C(=O)CCc1ccc2c3c([nH]c2c1)[C@]1(C)[C@@H](C(=O)N2CCCCC2)C[C@H](CC(=O)NCCCn2ccnc2)C(=O)N1CC3	none (no result: TPT1 inh, Fh CTSL1 inh, PHOSPHO1 block)
CCOC(=O)c1cnc2ccc(OCC)cc2c1NCc1ccccc1	none
CC1C=CC=CC=CC=CC=CC=CC=CC(OC2OC(C)C(O)C(N)C2O)CC2OC(O)(CC(O)CC(O)C(O)CCC(O)CC(O)CC(=O)OC(C)C(C)C1O)CC(O)C2C(=O)O (centres undefined)	Rpn11 inh 44 (no result: TPT1 inh, Fh CTSL1 inh, PHOSPHO1 block)
COc1cc(CCC(=O)OCC(=O)Nc2sccc2C(N)=O)cc(OC)c1OC	none (no result: TPT1 inh, Fh CTSL1 inh, PHOSPHO1 block)
COc1ccc(C2N(Cc3ccccc3)CCN2Cc2ccccc2)cc1[N+](=O)[O-]	PHOSPHO1 block 60
CC(C)CC(=O)NC(=S)Nc1ccccc1N1CCCC1	Fh CTSL1 inh 20
COc1ccc(OC)c(NC(=O)CSc2nncc3ccc(OC)c(OC)c23)c1	none
O=C(Cn1c(=O)oc2ccccc21)Nc1ccc(F)cc1	none
Cc1ccc(CCCOC(=O)C[N+]2(C)CCOCC2)cc1	PHOSPHO1 block 89.4
COc1ccc(CN=Cc2c(O)[nH]c3ccccc23)cc1	Fh CTSL1 inh 21
CSc1nc2ccc(S(=O)(=O)N3CCCC3)cc2s1	none
O=C(CSc1nn(-c2ccccc2)c(=S)s1)NC(=O)NCc1ccco1	PHOSPHO1 block 78.0
Cc1ccc(-n2cccc2C(=S)N=P(N(C)C)(N(C)C)N(C)C)cc1	PHOSPHO1 block 67
O=C(c1ccccc1)c1ccccc1C(=O)N1CCN(Cc2ccccc2F)CC1	none (no result: TPT1 inh, Fh CTSL1 inh, PHOSPHO1 block)
CN(Cc1ccccc1)C(=O)N[C@@H](Cc1ccccc1)C(=O)O	none
Cc1cccnc1Nc1ncnc(N)c1[N+](=O)[O-]	PHOSPHO1 block 60.9
O=C(/C=C/c1ccc(Cl)c(Cl)c1)NC1=NCCS1	none
COc1ccc(CCN2C(=O)NC(NS(=O)(=O)c3ccc(N)cc3)(C(F)(F)F)C2=O)cc1OC (centres undefined)	none
CC(=O)NC(c1cc(F)c2cccnc2c1O)C1CC1 (centres undefined)	NRP1-CendR mod 26 (no result: TPT1 inh, Fh CTSL1 inh, PHOSPHO1 block)
c1ccc2[nH]c(-c3ccnc4ccccc34)nc2c1	PHOSPHO1 block 89!
CC(C)[C@H](NC(=O)[C@@H]1CSC2c3ccccc3C(=O)N21)C(=O)NC1CCCCC1 (some centres undefined)	none
O=C(COc1ccccc1)Nc1nccs1	none
Cc1ccc(NC(=O)c2sc3ncn(CC(=O)N4CCN(c5ccccn5)CC4)c(=O)c3c2C)cc1Cl	PHOSPHO1 block 64
Cc1cc(NC(=O)CCC(=O)N(c2cccc(F)c2)C(C(=O)NC2CCCC2)c2ccc(C)o2)no1 (centres undefined)	none
CCn1ccnc1CN(C)Cc1nc(-c2cccc(Cl)c2)no1	none
O=C1C=CC(=O)c2c(O)c(CO)c(CO)c(O)c21	NRP1-CendR mod 59.3 (no result: TPT1 inh, Fh CTSL1 inh, PHOSPHO1 block)
CCOC(=O)c1ccc(N2C(=O)CC(Nc3ccc(CCO)cc3)C2=O)cc1 (centres undefined)	none
COc1ccc(-c2ccc(-c3nnn(CC(=O)N4CCOCC4)n3)cc2)cc1	none
COc1ccccc1OCC(=O)Nc1cc(Cl)ccc1N1CCCCC1	none (no result: TPT1 inh, Fh CTSL1 inh, PHOSPHO1 block)
CCCNC(=O)CCCCn1c(=S)[nH]c2c([nH]c3ccc(OC)cc32)c1=O	none
CC(=O)c1cccc(OCc2cc(C(=O)NC3CCN(Cc4ccccc4)CC3)no2)c1	NRP1-CendR mod 28
